Assay results taken from PubChem BioAssay (NCATS).
Records with an inconclusive call do not appear. Unless noted, calls follow the shape of the dose curve; as a rule, active = well fitted curve in either direction with a large enough effect (not every such curve was filed as active); inconclusive = small, poorly fitted or top-dose-only effect, or another doubt; inactive = flat fitted curve, though single readings scatter.

Tests used:
[1] = AP1 Signaling Pathway (AID 357); conditions: ME-180 AP-1-bla reporter, EGF-induced, beta-lactamase ratio, 5 h; at 17.2 µM (top of the series) unless noted;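 also: ME-180 reporter cells stimulated with EGF at its EC50 level; % is scaled to controls: 0 for no effect and ±100 for the full control effect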
Outline: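 Modulation of EGF-driven AP-1 transcription was assessed with a beta-lactamase reporter in ME-180 cells. Compound and EC50 EGF were co-incubated 5 hours at 37 °C before 2.5-hour CCF4 loading at room temperature and dual-emission reading.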

[2] = NFAT Signaling Pathway (AID 444); conditions: Jurkat NFAT-bla M1, carbachol, beta-lactamase ratio, 5 h; at 17.2 µM (top of the series) unless noted;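 also: carbachol stimulus at about its EC50 of 1 µM final; % is scaled to controls: 0 for no effect and ±100 for the full control effect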
Outline: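 Jurkat cells with NFAT-driven β-lactamase reporter and co-expressed M1 receptor, stimulated with carbachol (final 1 uM, ~EC50), compound titration, 5 h at 37 °C. CCF4 loaded 1 h at RT; 460/530 nm ratio gave %activity and AC50.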

[3] = Stat Signaling Pathway (AID 446); conditions: ME-180 SIE beta-lactamase reporter, IL-6 stimulated, 5 h; at 17.2 µM (top of the series) unless noted;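 also: ME-180 cervical cancer cells given 40 pM IL-6 alongside compound; SIE-controlled beta-lactamase reporter measured as 460/530 nm FRET emission ratio; % is scaled to controls: 0 for no effect and ±100 for the full control effect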
Outline: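 Screening format detects activators and inhibitors alike: ME-180 SIE-bla cells stimulated at 40 pM IL-6 for 5 hrs with compound, then dual-emission beta-lactamase read at 405 nm excitation.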

[4] = biological target: Glucocorticoid receptor (Homo sapiens) (UniProt P04150); test: GR-GFP Redistribution (AID 450;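 active = compounds whose dose series gives a full or clear partial fitted curve of increased nuclear translocation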; also: potency is read from the fitted curve at half-maximal effect)
Glucocorticoid receptor (Homo sapiens), sequence (P04150 whole entry, looked up): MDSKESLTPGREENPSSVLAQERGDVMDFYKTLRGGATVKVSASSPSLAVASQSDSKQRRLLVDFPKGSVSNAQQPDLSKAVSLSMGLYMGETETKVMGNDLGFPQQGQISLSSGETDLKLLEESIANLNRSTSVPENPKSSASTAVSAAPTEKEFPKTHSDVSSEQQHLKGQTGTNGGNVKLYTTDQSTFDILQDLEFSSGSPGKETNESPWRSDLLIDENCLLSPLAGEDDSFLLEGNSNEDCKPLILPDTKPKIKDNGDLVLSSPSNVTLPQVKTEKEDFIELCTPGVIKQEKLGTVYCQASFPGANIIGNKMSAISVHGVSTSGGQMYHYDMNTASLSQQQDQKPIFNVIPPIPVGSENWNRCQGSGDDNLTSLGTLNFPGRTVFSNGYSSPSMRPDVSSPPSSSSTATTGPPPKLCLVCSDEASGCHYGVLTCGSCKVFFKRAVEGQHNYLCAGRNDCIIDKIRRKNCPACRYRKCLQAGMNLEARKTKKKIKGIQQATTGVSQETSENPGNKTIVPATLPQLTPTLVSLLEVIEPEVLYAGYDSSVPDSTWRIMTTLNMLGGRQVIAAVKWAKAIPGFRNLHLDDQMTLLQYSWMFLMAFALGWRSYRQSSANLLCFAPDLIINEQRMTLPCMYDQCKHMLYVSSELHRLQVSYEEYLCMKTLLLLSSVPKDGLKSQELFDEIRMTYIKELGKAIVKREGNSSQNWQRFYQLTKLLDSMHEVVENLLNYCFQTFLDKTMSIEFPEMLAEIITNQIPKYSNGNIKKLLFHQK

[5] = qHTS Assay for Identification of Small Molecule Agonists for Hypoxia Response Element Signaling Pathway (AID 914; active = well fitted activation curve with a large enough effect in the signal ratio, with a control signal flat, not every such curve was filed as active; the % refers to the signal ratio; also: % of control where 0% means no effect); conditions: ME-180 (cervical carcinoma) HRE-bla reporter, beta-lactamase ratio, CoCl2, 17 h; activation: active compounds read high
Outline: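 Reporter activity (beta-lactamase, CCF4 460nm/530nm ratio) in HRE-bla ME-180 cells is recorded after 17 h compound exposure with EC50 CoCl2 at 37 degrees Celsius. AC50 values come from titration data.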

CC(=O)N1CC=C2C(C#N)=C(N)C(C#N)(C#N)[C@H](c3ccoc3)[C@H]2C1
inactive: activity change, negative = inhibition [1] 8.44% | activity change, negative = inhibition [2] -12.2% | activity, negative = inhibition [3] 10.5% | Potency [4] > 20.6 µM | activation [5] -26.3%

Cc1ccc(OCc2nnc(NC(=O)c3ccco3)s2)c(C)c1
inactive: activity change, negative = inhibition [1] -4.34% | activity change, negative = inhibition [2] 11.7% | activity, negative = inhibition [3] -14.8% | Potency [4] > 20.6 µM | activation [5] -11.9%

Cc1cccc(OCC(=O)NCC(=O)n2nc(C)cc2C)c1
inactive: activity change, negative = inhibition [1] 2.67% | activity change, negative = inhibition [2] 12.1% | activity, negative = inhibition [3] 4.06% | Potency [4] > 20.6 µM | activation [5] 14.3%

CSc1ccccc1NC(=O)c1c(Br)cnn1C
inactive: activity change, negative = inhibition [1] -8.39% | activity change, negative = inhibition [2] -10.8% | activity, negative = inhibition [3] 1.88% | Potency [4] > 20.6 µM | activation [5] 27.6%

Cc1nn(CCO)c2c1C(=O)CCC2
inactive: activity change, negative = inhibition [1] 3.9% | activity change, negative = inhibition [2] -9.31% | activity, negative = inhibition [3] 5.4% | Potency [4] > 20.6 µM | activation [5] 12.2%

COC(=O)c1[nH]c(C)c(/C(O)=C2\C(=O)C(=O)N(CCN3CCOCC3)C2c2ccccc2OC)c1C (stereo not given)
inactive: activity change, negative = inhibition [1] 3.47% | activity change, negative = inhibition [2] 17.3% | activity, negative = inhibition [3] -6.01% | Potency [4] > 20.6 µM | activation [5] 0.0679%

Cc1cc(=O)oc(C)c1C(=O)Nc1cccc2nonc12
inactive: activity change, negative = inhibition [1] -1.38% | activity change, negative = inhibition [2] 11.1% | activity, negative = inhibition [3] -0.713% | Potency [4] > 20.6 µM | activation [5] 1.4%

COc1ccc2c(c1OC)C(=O)OC2c1c(O)nc(SC)n(-c2ccccc2)c1=O (stereo not given)
inactive: activity change, negative = inhibition [1] -1.4% | activity change, negative = inhibition [2] -5.89% | activity, negative = inhibition [3] -3% | Potency [4] > 20.6 µM | activation [5] 1.25%

CC(C)NC(=O)N1CCOCCOCCN(C(=O)NC(C)C)CCOCCOCC1
inactive: activity change, negative = inhibition [1] 8.52% | activity change, negative = inhibition [2] 0.977% | activity, negative = inhibition [3] 0.97% | Potency [4] > 20.6 µM | activation [5] 3.05%

COC(=O)C1=C(N)Oc2cc(C)[nH]c(=O)c2C1c1ccncc1 (stereo not given)
inactive: activity change, negative = inhibition [1] -8.66% | activity change, negative = inhibition [2] 2.47% | activity, negative = inhibition [3] -7.56% | Potency [4] > 20.6 µM | activation [5] 2.44%

CCOC(=O)C1(C(=O)OCC)C(c2ccccc2)CC(O)N1C(C)=O (stereo not given)
inactive: activity change, negative = inhibition [1] 5.72% | activity change, negative = inhibition [2] 2.25% | activity, negative = inhibition [3] -1.29% | Potency [4] > 20.6 µM | activation [5] 15.4%

COc1ccc(C2C(C#N)=C(N)Oc3n[nH]c(C)c32)cc1CSc1ccccn1 (stereo not given)
inactive: activity change, negative = inhibition [1] -15.2% | activity change, negative = inhibition [2] 13.4% | activity, negative = inhibition [3] -27.9% | Potency [4] > 20.6 µM | activation [5] -21.4%

CCCOC(=O)CSC1=C(C#N)C(c2ccc3c(c2)OCO3)CC(=O)N1 (stereo not given)
inactive: activity change, negative = inhibition [1] -0.809% | activity change, negative = inhibition [2] 11.1% | activity, negative = inhibition [3] 1.94% | Potency [4] > 20.6 µM | activation [5] -15.4%

Cc1ccc(S(=O)(=O)N(CC(O)CN2CCOCC2)c2cc(Cl)ccc2Cl)cc1 (stereo not given)
inactive: activity change, negative = inhibition [1] 0.294% | activity change, negative = inhibition [2] -11% | activity, negative = inhibition [3] -1.96% | Potency [4] > 20.6 µM | activation [5] 11.1%

CC(C)(C)C1=Nn2c(nnc2-c2ccccn2)SC1
inactive: activity change, negative = inhibition [1] 4.11% | activity change, negative = inhibition [2] 0.351% | activity, negative = inhibition [3] 4.69% | Potency [4] > 20.6 µM | activation [5] -1.04%

O=C(O)CCN(CCC(=O)O)c1nnc(SCc2ccccc2)s1
inactive: activity change, negative = inhibition [1] 8.29% | activity change, negative = inhibition [2] 12.2% | activity, negative = inhibition [3] 11.2% | Potency [4] > 20.6 µM | activation [5] 24.5%

CN1CCN(c2c3c(c(C#N)c4nc5ccccc5n24)CCCC3)CC1
inactive: activity change, negative = inhibition [1] 14.7% | activity change, negative = inhibition [2] 0.538% | activity, negative = inhibition [3] 5.04% | Potency [4] > 20.6 µM | activation [5] -2.43%

COc1ccccc1NC(=O)Nc1nnc(C(C)C)s1
inactive: activity change, negative = inhibition [1] -4.89% | activity change, negative = inhibition [2] 20.9% | activity, negative = inhibition [3] -3.37% | Potency [4] > 20.6 µM | activation [5] 10.4%

CCN1CCCC1Cn1cnc2c([nH]c3ccc(C)cc32)c1=O (stereo not given)
inactive: activity change, negative = inhibition [1] -6.04% | activity change, negative = inhibition [2] 8.74% | activity, negative = inhibition [3] 3.87% | Potency [4] > 20.6 µM | activation [5] 9.56%

CCOC(=O)C(c1ccccc1)N1CCN(c2ccc(OC)cc2)CC1 (stereo not given)
inactive: activity change, negative = inhibition [1] -19.8% | activity change, negative = inhibition [2] 19.4% | activity, negative = inhibition [3] 4.69% | Potency [4] > 20.6 µM | activation [5] -13.4%

Cc1nnc(SCCC#N)n(CCC#N)c1=O
inactive: activity change, negative = inhibition [1] 25.1% | activity change, negative = inhibition [2] -2.84% | activity, negative = inhibition [3] -5.67% | Potency [4] > 20.6 µM | activation [5] 15.5%

CCCCOc1ccc(CSC(CC(=O)O)C(=O)O)cc1 (stereo not given)
inactive: activity change, negative = inhibition [1] 11.3% | activity change, negative = inhibition [2] 11.2% | activity, negative = inhibition [3] 1.48% | Potency [4] > 20.6 µM | activation [5] 26.9%
